# Test results reported in the antibiotic and cytotoxicity screens of Wong et al. (2023).
# Hit rate of the full screen: of about 39,000 compounds, about 3,300 (8.5%) were called active. What follows is part of a selection rich in actives, with near analogues and random picks from the rest.
# System: HepG2
# Test: cytotoxicity call (relative viability < 0.9)
# Settings: 10 µM
row,SMILES,cytotoxicity call
1,C[C@H]1CCCCO[C@H](CN(C)C(=O)C2CCCCC2)[C@@H](C)CN([C@@H](C)CO)C(=O)c2cc(NC(=O)Nc3ccc(F)cc3)ccc2O1,active
2,COc1ccc(S(=O)(=O)N(C)C[C@@H]2Oc3c(NC(=O)Nc4cccc5ccccc45)cccc3C(=O)N([C@H](C)CO)C[C@H]2C)cc1,active
3,C[C@H]1CN([C@@H](C)CO)C(=O)c2cc(NS(=O)(=O)c3cccs3)ccc2O[C@H]1CN(C)S(=O)(=O)c1ccccc1,inactive
4,C#Cc1cnc(OC)cn1,inactive
5,COc1ccc(NC(=O)Nc2ccc3c(c2)C(=O)N([C@@H](C)CO)C[C@@H](C)[C@H](CN(C)Cc2ccc(C(F)(F)F)cc2)OCCCC[C@H](C)O3)cc1,inactive
6,Cc1ccc(S(=O)(=O)N(C)C[C@H]2Oc3ccc(NC(=O)Nc4ccc(C(F)(F)F)cc4)cc3C(=O)N([C@@H](C)CO)C[C@H]2C)cc1,active
7,Cc1ccc(S(=O)(=O)Nc2ccc3c(c2)C(=O)N([C@@H](C)CO)C[C@H](C)[C@@H](CN(C)C(=O)Cc2ccccc2)OCCCC[C@@H](C)O3)cc1,active
8,C[C@@H]1CN([C@@H](C)CO)C(=O)Cc2cc(NC(=O)CCN3CCOCC3)ccc2O[C@H]1CN(C)S(=O)(=O)c1cn(C)cn1,inactive
9,CC(C)NC(=O)Nc1ccc2c(c1)C(=O)N([C@@H](C)CO)C[C@@H](C)[C@H](CN(C)Cc1ccc(C(=O)O)cc1)O2,inactive
10,CO[C@@H]1CN(C)C(=O)c2cc(NC(=O)C3CC3)ccc2OC[C@@H](C)N(C(=O)Cc2ccccn2)C[C@H]1C,inactive
11,COc1ccc(CN(C)C[C@@H]2Oc3ccc(NC(=O)Nc4cccc5ccccc45)cc3CC(=O)N([C@@H](C)CO)C[C@@H]2C)cc1,active
12,CC(=O)N[C@H](Cc1ccc2ccccc2c1)C(=O)N[C@H](Cc1ccc(Cl)cc1)C(=O)N[C@H](Cc1cccnc1)C(=O)N[C@@H](CO)C(=O)N[C@@H](Cc1ccc(NC(=O)[C@@H]2CC(=O)NC(=O)N2)cc1)C(=O)N[C@H](Cc1ccc(NC(N)=O)cc1)C(=O)N[C@@H](CC(C)C)C(=O)N[C@@H](CCCCNC(C)C)C(=O)N1CCC[C@H]1C(=O)N[C@H](C)C(N)=O,inactive
13,C[C@H]1CCCCO[C@H](CN(C)C(=O)c2ccccc2)[C@@H](C)CN([C@@H](C)CO)C(=O)c2cc(NC(=O)Nc3ccc(C(F)(F)F)cc3)ccc2O1,inactive
14,C[C@@H]1CN([C@H](C)CO)C(=O)Cc2cc(NC(=O)Cc3ccccc3)ccc2O[C@H]1CN(C)Cc1ccc(-c2ccccc2)cc1,inactive
15,Fc1ccccc1[C@H]1Nc2ccc3ccccc3c2[C@H]2C=CC[C@@H]21,inactive
16,C[C@H]1CNC(=CC(=O)c2ccccc2)C(=O)N1,inactive
17,CC1(C)OC(=O)N(CCCC(=O)O)[C@@]1(C)O,inactive
18,C[C@@H]1CN([C@H](C)CO)S(=O)(=O)c2ccc(Br)cc2O[C@H]1CN(C)C(=O)c1cnccn1,inactive
19,COc1ccc([C@@H](O)[C@@H](CCO)OC)cc1O,inactive
20,C[C@H]1CN([C@@H](C)CO)C(=O)c2cc(NS(=O)(=O)c3ccc(F)cc3)ccc2O[C@@H]1CN(C)S(=O)(=O)c1cn(C)cn1,inactive
21,Cc1cc(C)n(-c2ccc(=O)n(CC(=O)N3CCN(S(=O)(=O)c4ccc(F)cc4)CC3)n2)n1,inactive
22,COc1ccc2c3c([nH]c2c1)[C@H](CO)N(C[C@]13CCN(CC1)Cc1ccccc1)C(=O)CN1CCOCC1,active

row,SMILES,cytotoxicity call
1,C[C@H](CO)N1C[C@H](C)[C@H](CN(C)C(=O)Nc2cccc3ccccc23)Oc2ccc(NC(=O)Nc3ccc(C(F)(F)F)cc3)cc2C1=O,inactive
2,C[C@@H]1CN([C@@H](C)CO)S(=O)(=O)c2ccc(-c3ccc(C(=O)N(C)C)cc3)cc2O[C@@H]1CN(C)C(=O)C1CCOCC1,inactive
3,Cc1noc(C)c1S(=O)(=O)Nc1ccc2c(c1)C(=O)N([C@H](C)CO)C[C@@H](C)[C@H](CN(C)Cc1ccc(C(F)(F)F)cc1)OCCCC[C@@H](C)O2,inactive
4,C[C@@H]1CCCCO[C@@H](CN(C)Cc2ccccc2)[C@H](C)CN([C@H](C)CO)C(=O)c2cc(NC(=O)NC3CCCCC3)ccc2O1,inactive
5,COCC#Cc1cnc2c(c1)C(=O)N([C@@H](C)CO)C[C@@H](C)[C@H](CN(C)S(=O)(=O)c1cccc(OC)c1)O2,inactive
6,C[C@@H]1CCCCO[C@H](CN(C)C(=O)Cc2ccccc2)[C@H](C)CN([C@H](C)CO)C(=O)c2cc(NC(=O)CCC(F)(F)F)ccc2O1,inactive
7,Cc1ccc(S(=O)(=O)Nc2ccc3c(c2)C(=O)N([C@H](C)CO)C[C@H](C)[C@H](CN(C)Cc2ccc4c(c2)OCO4)OCCCC[C@H](C)O3)cc1,active
8,Nc1nc(=O)c2ncn(COC(CO)CO)c2[nH]1,inactive
9,C[C@H](CO)N1C[C@H](C)[C@@H](CN(C)C(=O)Nc2cccc(C(F)(F)F)c2)OCc2ccccc2-c2c(n(C)c3ccccc23)C1=O,inactive
10,N[C@@H]1CC[C@@H](CCn2cc(-c3ccccn3)nn2)O[C@H]1CO,inactive
11,CCN(CC)CCNC(=O)c1c(C)[nH]c(/C=C2/C(=O)Nc3ccc(-c4csc(-c5ccccc5)n4)cc32)c1C,active
12,COc1ccccc1S(=O)(=O)N(C)C[C@H]1Oc2cc(Br)ccc2S(=O)(=O)N([C@H](C)CO)C[C@H]1C,inactive
13,COc1ccc(CN(C)C[C@H]2OCCCC[C@H](C)Oc3ccc(NS(=O)(=O)c4ccc(Cl)cc4)cc3C(=O)N([C@H](C)CO)C[C@H]2C)cc1,inactive
14,C[C@@H]1CN([C@H](C)CO)C(=O)c2cc(NS(=O)(=O)c3ccc(Cl)cc3)ccc2O[C@H]1CN(C)Cc1ccc(Oc2ccccc2)cc1,active
15,COc1ccc(NC(=O)Nc2ccc3c(c2)C(=O)N([C@@H](C)CO)C[C@@H](C)[C@H](CN(C)Cc2ccccc2)OCCCC[C@H](C)O3)cc1,active
16,C[C@@H]1CCCCO[C@H](CN(C)C(=O)NC2CCCCC2)[C@H](C)CN([C@H](C)CO)C(=O)c2cc(NC(=O)Nc3cccc4ccccc34)ccc2O1,inactive
17,C[C@@H]1CN([C@@H](C)CO)C(=O)CCCn2nncc2CO[C@@H]1CN(C)S(=O)(=O)c1ccc(C#N)cc1,inactive
18,C[C@@H]1CN([C@@H](C)CO)C(=O)c2cc(NC(=O)CCCCCC(=O)Nc3ccccc3N)ccc2O[C@@H]1CN(C)C(=O)Nc1ccc(C(F)(F)F)cc1,inactive
19,C[C@H](CO)N1C[C@H](C)[C@H](CN(C)Cc2ccccn2)Oc2ncc(C#Cc3ccc(F)cc3)cc2C1=O,inactive
20,C[C@@H]1CN([C@H](C)CO)S(=O)(=O)c2ccc(-c3cncnc3)cc2O[C@@H]1CN(C)C(=O)CN(C)C,inactive
21,COc1ccc([Si](C)(C)[C@@H]2[C@@H](CC(=O)N3Cc4ccccc4C[C@H]3CO)O[C@]3(C(=O)N(Cc4ccc(N5CCOC5=O)cc4)c4ccccc43)[C@H]2C)cc1,inactive
22,COc1ccccc1NC(=O)N(C)C[C@@H]1OCc2ccccc2-c2c(n(C)c3ccccc23)C(=O)N([C@H](C)CO)C[C@H]1C,inactive

row,SMILES,cytotoxicity call
1,C[C@H](CO)N1C[C@H](C)[C@H](CN(C)S(=O)(=O)c2cccs2)OCCCC[C@H](C)Oc2ccc(NC(=O)Nc3ccc(F)cc3)cc2C1=O,inactive
2,C=CC[C@H](CC(=O)N(CCO)Cc1ccccc1)C(=O)N[C@H](COC(=O)[C@@H](CC=C)Cc1ccc(F)cc1)Cc1c[nH]c2ccccc12,inactive
3,CCO[C@H]1OC(C(=O)N2CCN(Cc3ccc4c(c3)OCO4)CC2)=C[C@@H](c2ccc(C(F)(F)F)cc2)[C@@H]1CCCOC(=O)NCCCCCC(=O)NO,inactive
4,C=CC(C)(O)CCC=C(C)CCC=C(C)C (centres undefined),active
5,COc1ccc(NC(=O)N(C)C[C@@H]2OCCCC[C@@H](C)Oc3ccc(NC(=O)C4CCCCC4)cc3C(=O)N([C@@H](C)CO)C[C@H]2C)cc1,inactive
6,NS(=O)(=O)c1ccc(Cl)cc1[N+](=O)[O-],inactive
7,O=C(C[C@H]1CC[C@H]2[C@@H](COC[C@@H](O)CN2Cc2ccccc2F)O1)N[C@H]1CCN(Cc2ccccc2)C1,inactive
8,C[C@@H]1CN([C@@H](C)CO)S(=O)(=O)c2ccc(C#CC3CCCC3)cc2O[C@H]1CN(C)Cc1cncnc1,inactive
9,COc1ccc(S(=O)(=O)N(C)C[C@@H]2Oc3ncc(C#Cc4ccccc4)cc3C(=O)N([C@H](C)CO)C[C@@H]2C)cc1,inactive
10,Cc1cc(C(=O)Nc2cccc3c2O[C@@H](CN(C)C(=O)NC2CCCCC2)[C@H](C)CN([C@H](C)CO)C3=O)n(C)n1,inactive
11,C[C@@H]1CN([C@H](C)CO)C(=O)c2cccc(N(C)C)c2O[C@H]1CN(C)S(C)(=O)=O,inactive
12,C[C@H](CO)N1C[C@H](C)[C@@H](CN(C)S(=O)(=O)c2cccs2)Oc2ccc(NS(=O)(=O)c3cn(C)cn3)cc2CC1=O,inactive
13,C[C@@H]1CN([C@H](C)CO)C(=O)c2cc(NC(=O)Nc3ccc(F)cc3)ccc2O[C@@H]1CN(C)Cc1ccc(-c2ccccc2)cc1,active
14,CCS(=O)(=O)Nc1ccc2c(c1)C(=O)N(C)[C@@H]1CC[C@H](CC(=O)N[C@H]3CCN(Cc4ccccc4)C3)O[C@H]1CO2,inactive
15,Cc1ccc(S(=O)(=O)N(C)C[C@@H]2Oc3ccc(NS(=O)(=O)c4cn(C)cn4)cc3CC(=O)N([C@H](C)CO)C[C@H]2C)cc1,inactive
16,Clc1ccc(CCC(Cn2ccnc2)Sc2c(Cl)cccc2Cl)cc1 (centres undefined),inactive
17,C[C@@H]1CN([C@@H](C)CO)C(=O)c2cc(NC(=O)Nc3ccccc3)ccc2O[C@H]1CN(C)Cc1ccc(Oc2ccccc2)cc1,active
18,CC(C)CC#Cc1ccc2c(c1)O[C@H](CN(C)C(=O)c1ccccn1)[C@@H](C)CN([C@@H](C)CO)S2(=O)=O,inactive
19,O=C(CCCCCNC(=O)OCCCCO[C@@H]1C[C@H](c2ccc(C(F)(F)F)cc2)C=C(C(=O)N2CCN(Cc3ccc4c(c3)OCO4)CC2)O1)NO,inactive
20,C[C@H]1CCCCO[C@H](CN(C)S(=O)(=O)c2ccc(F)cc2)[C@@H](C)CN([C@@H](C)CO)C(=O)c2cc(NC(=O)NC3CCCCC3)ccc2O1,inactive
